Drawing on PubChem BioAssay AID720690 (Broad Institute, 2013), this text covers outcome for 35 molecules.

Potency and affinity values are given separately. Activity calls are given as the source filed them.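 How the source made its calls: active means every repeat run showing a signal drop whose fitted half-maximal concentration is at most twice the top tested concentration; inconclusive means repeat runs disagree, or flat partial drop, or poor fit; inactive means the rest.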

A short description of the experiment: general mammalian cell viability loss – activator set, cherry-pick, cytotoxicity control for miR-122 modulator project, dose response (AID 720690). The note with it: HEK293T viability, CellTiter-Glo luminescence, 48 h; series mostly up to 26 µM. In general terms: Cellular ATP, detected with luciferase, serves as a proxy for viable cell number.
`O=C(Nc1ccccc1N1CCN(C(=O)c2ccc(Cl)cc2)CC1)c1cccnc1`: the molecule was called inactive. With `C[C@H]1CN([C@@H](C)CO)S(=O)(=O)c2ccc(C3=CCCC3)cc2O[C@H]1CN(C)Cc1cccnc1` the entry was “inactive”. Turning to `CN1C(=O)c2cc(NC(=O)Nc3ccc(Cl)cc3)ccc2OC[C@H]2O[C@H](CC(=O)NCCN3CCCCC3)CC[C@H]21`, the molecule was classed as inactive.

Take `O=C(C1CCCC1)N1C[C@H]2[C@@H](c3ccccc31)[C@H](CO)N2C(=O)Nc1cccc(F)c1`: the molecule was classed as inactive. Next, `COCC(=O)Nc1ccc2c(c1)C(=O)N(C)[C@H]1CC[C@@H](CC(=O)NCCCN(C)C)O[C@@H]1CO2`: “inactive”. Next, `CC(=O)Nc1ccc(-c2cc(-c3ccc(NC(C)=O)cc3)nc(-c3ccc(NC(C)=O)cc3)n2)cc1`: “inactive”; `CCN(C[C@@H]1N[C@H](CO)[C@H]1c1ccc(-c2ccc(F)cc2)cc1)C(=O)COC`: “inactive”; `C/C=C/c1ccc([C@@H]2[C@@H](CO)N[C@@H]2CN(C(=O)C2CCC2)C(C)C)cc1`: “inactive”. Turning to `COC(=O)C[C@@H]1CC[C@@H]2[C@H](COc3ccc(NC(=O)c4cc(F)cc(F)c4)cc3C(=O)N2C)O1`, the result was inactive.

In the case of `C/C=C/c1ccc([C@H]2[C@@H](CO)N(C(=O)CC)[C@H]2CNC(=O)CC)cc1`, the outcome was inactive. Next, `COc1cccc(NC(=O)N2[C@H](CO)[C@@H](c3ccccc3)[C@H]2CNCC(C)C)c1`: “inactive”; `COC(=O)C[C@H]1CC[C@H]2[C@H](COc3ccc(NS(=O)(=O)c4ccc(F)cc4)cc3C(=O)N2C)O1`: “inactive”. For `COCCNC(=O)C[C@@H]1CC[C@@H]2[C@H](COc3ccc(NS(=O)(=O)c4ccc(Cl)cc4)cc3C(=O)N2C)O1`, the molecule was called inactive. Regarding `CCN(C[C@@H]1[C@@H](c2ccccc2)[C@H](CO)N1C(C)=O)C(=O)NC(C)C`, the result was inactive. Next, `C/C=C/c1ccc([C@@H]2[C@@H](CNC(=O)c3ccncc3)N(C(=O)CC)[C@H]2CO)cc1`: “inactive”; `CCNC(=O)C[C@H]1CC[C@H]2[C@@H](COc3ccc(NS(C)(=O)=O)cc3C(=O)N2C)O1`: “inactive”; `CN1C(=O)c2cc(NC(=O)c3cccs3)ccc2OC[C@H]2O[C@H](CC(=O)NCCN3CCCCC3)CC[C@@H]21`: “inactive”. Next, `Cc1cccc(NC(=O)Nc2ccc3c(c2)C(=O)N(C)[C@@H]2CC[C@@H](CC(=O)NCc4ccccc4Cl)O[C@H]2CO3)c1`: “inactive”; `CCOc1ccc(C(CCc2ccccc2)NC(=O)c2ccccc2F)cc1OCC` (stereo not given): “inactive”. Next, `CCC(=O)N1[C@H](CN(C)C(C)=O)[C@H](c2ccc(-c3cccnc3)cc2)[C@@H]1CO`: “inactive”. In the case of `COc1ccc(CC(NC(C)=O)C(=O)N2CCN(C(=O)N(C(C)C)C(C)C)CC2)cc1` (stereo not given), the molecule was called inactive.

For the molecule `CCCC(=O)Nc1ccc2c(c1)C(=O)N(C)[C@H]1CC[C@@H](CC(=O)NCCN3CCCCC3)O[C@H]1CO2`, the outcome was inactive. With `C/C=C/c1ccc([C@H]2[C@@H](CO)N(C(C)=O)[C@@H]2CN(C(=O)COC)C(C)C)cc1` the entry was “inactive”; with `COCC(=O)NC[C@@H]1[C@H](c2ccc(C3=CCCC3)cc2)[C@H](CO)N1C(=O)C1CC1`, “inactive”; with `Cc1cc(C)cc(NC(=O)c2ccc(CSc3nnc(C)s3)cc2)c1`, “inactive”. `CCCC(=O)Nc1ccc2c(c1)C(=O)N(C)[C@@H]1CC[C@H](CC(=O)N3CCc4ccccc4C3)O[C@H]1CO2`: the molecule was classed as inactive. Next, `O=C(c1cccnc1)N1C[C@H]2[C@@H](c3ccccc31)[C@H](CO)N2C(=O)Nc1ccccc1`: “inactive”; `CCCNC(=O)C[C@H]1CC[C@H]2[C@H](COc3ccc(NC(=O)c4ccc(C(F)(F)F)cc4)cc3C(=O)N2C)O1`: “inactive”; `COC(=O)C[C@H]1CC[C@H]2[C@@H](COc3ccc(NC(=O)Nc4c(C)noc4C)cc3C(=O)N2C)O1`: “inactive”. With `CC(=O)Nc1ccc2c(c1)C(=O)N(C)[C@@H]1CC[C@H](CC(=O)NC3CCCCC3)O[C@H]1CO2` the entry was “inactive”; with `Cc1[nH]c(=O)c(C#N)cc1-c1ccccc1`, “inactive”; with `Cc1cc(C(=O)Nc2ccc3c(c2)C(=O)N(C)[C@H]2CC[C@H](CC(=O)N[C@H](C)c4ccccc4)O[C@H]2CO3)no1`, “inactive”. Next, `CC(=O)N1[C@H](CN(C(=O)c2ccc(F)cc2)C(C)C)[C@@H](c2ccccc2)[C@@H]1CO`: “inactive”; `O=C(c1cccnc1)N1C[C@H]2[C@@H](c3ccccc31)[C@H](CO)N2C(=O)Nc1ccccc1Cl`: “inactive”; `CNC(=O)C[C@H]1CC[C@@H]2[C@H](COc3ccc(NC(=O)Nc4ccccc4)cc3C(=O)N2C)O1`: “inactive”.
